Calls of active or inactive are those of the source. The rule behind the calls is not given here.
biological target: Pantothenate synthetase (Mycobacterium tuberculosis (strain ATCC 25618 / H37Rv)) (UniProt P9WIL5); test: Coupled enzyme confirmation of inhibitors against recombinant Mtb PanC (AID 375); conditions: coupled enzyme assay; at 10 µM, active compounds read high;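 note: 0% = full reaction with vehicle and 100% = no enzyme background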
Sequence (P9WIL5 whole entry, looked up): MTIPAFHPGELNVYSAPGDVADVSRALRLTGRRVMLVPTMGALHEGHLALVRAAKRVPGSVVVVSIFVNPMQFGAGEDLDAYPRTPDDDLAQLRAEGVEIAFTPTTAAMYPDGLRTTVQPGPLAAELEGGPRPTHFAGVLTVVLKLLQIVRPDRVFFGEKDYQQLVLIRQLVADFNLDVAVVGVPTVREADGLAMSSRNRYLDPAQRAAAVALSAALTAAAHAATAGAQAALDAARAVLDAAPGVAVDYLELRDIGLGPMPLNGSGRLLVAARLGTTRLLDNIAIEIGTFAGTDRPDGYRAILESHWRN

| SMILES | inhibition |
| --- | --- |
| COc1ccc(S(=O)(=O)N2CCN(C3CCCCCCC3)CC2)cc1 | 1% (inactive) |
| COc1ccc2c(c1)C1(Nc3ccccc3-c3nc4ccccc4n31)C(=O)N2 (stereo not given) | 0% (inactive) |
| CC1=Nn2c(nnc2-c2ccc(F)cc2)SC1 | 0% (inactive) |
| O=C(Nc1cccc(C(=O)N2CCOCC2)c1)c1cccnc1 | 0% (inactive) |
| Cc1ccc(N2CCN(CCc3nc4cc(NS(C)(=O)=O)ccc4n3C)CC2)cc1 | 0% (inactive) |
| O=C(OCCCN1CCCC1)C1(c2ccccc2)CCCC1 | 1% (inactive) |
| CCOc1ccc(NC(=O)CSc2nnc(Cc3cccn3C)n2-c2ccc(OC)cc2)cc1 | 1% (inactive) |
| O=C1c2ccccc2C(=O)N1CC(O)Cn1nnc2ccccc21 (stereo not given) | 0% (inactive) |
| CCOC(=O)c1cnn(-c2cc(C)c3cc(C)cc(C)c3n2)c1N | 0% (inactive) |
| CCCCOC(=O)c1[nH]c2c(c1C)C(=O)CC(c1cc(OC)c(OC)c(OC)c1)C2 (stereo not given) | 10% (inactive) |
| O=C(CCC(=O)c1cccs1)NCc1ccccc1 | 0% (inactive) |
| Cn1c(=O)n(C)c2cc(NC(=O)C(F)(F)F)ccc21 | 0% (inactive) |
| COc1ccc(C(=O)NCCC(C)C)cc1S(=O)(=O)N1CCOCC1 | 9% (inactive) |
| CC(C)C(C(=O)Nc1ccc2c(c1)OCCO2)N1C(=O)c2ccccc2C1=O (stereo not given) | 0% (inactive) |
| O=C(Nc1nc(-c2ccccc2)cs1)C1CCCO1 (stereo not given) | 3% (inactive) |
| COc1ccc2c(-c3cccnc3)cc(=O)[nH]c2c1 | 6% (inactive) |
| COc1ccc(Cn2c(N)c(C#N)c3nc4ccccc4nc32)cc1OC | 1% (inactive) |
| Cc1cccc(C)c1NC(=O)CC(NCc1ccco1)C(=O)O (stereo not given) | 0% (inactive) |
| Cc1c(NC(=O)CSc2nnc3sc4ccccc4n23)c(=O)n(-c2ccccc2)n1C | 0% (inactive) |
| c1cc(C(c2nnnn2C2CCCC2)N2CCOCC2)ccn1 (stereo not given) | 4% (inactive) |

| SMILES | inhibition |
| --- | --- |
| COc1ccccc1CCNC(=O)C1CCCO1 (stereo not given) | 0% (inactive) |
| O=C(N1CCCCCC1)N1CCN(S(=O)(=O)N2CCCCC2)CC1 | 0% (inactive) |
| NC(Cc1ccc(Oc2ccc(O)cc2)cc1)C(=O)O (stereo not given) | 0% (inactive) |
| CC(=O)OCC(=O)[C@H]1CC[C@H]2[C@@H]3CC=C4C[C@@H](O)CC[C@]4(C)[C@H]3CC[C@]12C | 1% (inactive) |
| CCCCCC(=O)N(CN1C(=O)CCC1=O)c1ccccc1 | 5% (inactive) |
| Cc1cc(C)n(CCCNC(=O)c2ccc(S(=O)(=O)NCc3ccco3)cc2)n1 | 3% (inactive) |
| Cc1cccc2c1nc(-c1ccccc1)n1cnnc21 | 0% (inactive) |
| CCC(C)NC(=O)CCNS(=O)(=O)c1ccc(Br)cc1 (stereo not given) | 0% (inactive) |
| Cc1cc(=O)oc2cc(OCC(=O)OCC(=O)N3CCc4ccccc43)ccc12 | 3% (inactive) |
| O=S(=O)(c1ccc2c(c1)nc1n2CCC1)N1CCOCC1 | 0% (inactive) |
| Cc1ccc(N2CC(C)Cn3c2nc2c3c(=O)n(CC(=O)OCc3ccccc3)c(=O)n2C)cc1C (stereo not given) | 0% (inactive) |
| COc1ccccc1N1CCN(C(=O)C2CC=CCC2C(=O)O)CC1 (stereo not given) | 14% (inactive) |
| COc1ccc(OCC(O)Cn2c(Br)nc3c2c(=O)[nH]c(=O)n3C)cc1 (stereo not given) | 11% (inactive) |
| COc1cccc(CN(C(=O)c2cc3ccccc3oc2=O)C2CC2)c1 | 8% (inactive) |
| c1ccc2c(c1)c1c3n2CCNC3CCC1 (stereo not given) | 0% (inactive) |
| CC(C)=CCCC(C)NC(=O)NC1CCCCC1 (stereo not given) | 0% (inactive) |
| O=S(NCc1ccco1)C12CC3CC(CC(C3)C1)C2 (stereo not given) | 0% (inactive) |
| CC(=O)Oc1cccc2c1C(=O)c1c(OC(C)=O)cc(C(=O)O)cc1C2=O | 2% (inactive) |
| Cc1ccc2nc(SCC(=O)NCc3ccco3)c(C#N)cc2c1 | 0% (inactive) |
| CCCCOc1ccc(NC(=O)Cn2c(=O)ccc3c(C)cc(C)nc32)cc1 | 3% (inactive) |

Source: PubChem BioAssay
